{"source": "the supplement of paper PMC3334620", "note": "Whole data set: some 33,000 sequences, median “E-score (-0.5 to 0.5)” near -0.054, cut for the highest 2% near 0.35. For the sample, the highest values were picked, then their nearest neighbours and some sequences at random."}
{"target": "T1, Stb5 (UniProt P38699)", "T1 sequence": "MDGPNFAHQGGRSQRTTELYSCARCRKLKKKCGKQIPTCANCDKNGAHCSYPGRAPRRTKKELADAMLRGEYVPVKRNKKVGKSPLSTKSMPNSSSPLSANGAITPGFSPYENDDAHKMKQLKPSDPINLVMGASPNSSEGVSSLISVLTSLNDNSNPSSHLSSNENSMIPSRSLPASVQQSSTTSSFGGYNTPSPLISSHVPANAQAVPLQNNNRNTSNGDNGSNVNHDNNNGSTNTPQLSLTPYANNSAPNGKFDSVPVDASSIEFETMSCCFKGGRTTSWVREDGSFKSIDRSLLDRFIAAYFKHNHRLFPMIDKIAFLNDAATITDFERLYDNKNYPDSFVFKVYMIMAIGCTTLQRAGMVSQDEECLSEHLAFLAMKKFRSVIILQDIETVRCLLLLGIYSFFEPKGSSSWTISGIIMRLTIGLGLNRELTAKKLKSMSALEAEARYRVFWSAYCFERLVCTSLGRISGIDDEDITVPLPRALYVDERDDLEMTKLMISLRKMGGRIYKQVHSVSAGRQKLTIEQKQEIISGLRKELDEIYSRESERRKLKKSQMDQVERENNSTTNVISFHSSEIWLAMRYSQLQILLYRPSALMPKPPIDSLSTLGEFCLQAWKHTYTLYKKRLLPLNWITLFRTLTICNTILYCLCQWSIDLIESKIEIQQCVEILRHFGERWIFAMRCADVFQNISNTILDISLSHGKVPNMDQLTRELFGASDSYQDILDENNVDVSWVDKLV", "assay": "PBM E-score (8-mer binding enrichment) (E-score (-0.5 to 0.5)); higher = stronger / more preferred TF binding", "details": "protein concentration: 200 nM; construct: GST-full length", "how_it_was_run": "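GST-tagged yeast TFs (full-length or DNA-binding domain) were made by PURExpress in vitro transcription/translation and applied at about 100-200 nM to universal all-10-mer Agilent arrays. The arrays were made double-stranded by primer extension, on fresh or once-stripped slides. Bound protein was detected with fluorescent anti-GST, and scans were normalised with masliner. Each ungapped eight-base word, pooled with its reverse complement, received an E-score (modified Wilcoxon-Mann-Whitney statistic) from the Universal PBM Analysis Suite.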"}
{"sequence": "CGACCTAA", "PBM E-score": 0.017}
{"sequence": "ATACACCC", "PBM E-score": 0.254}
{"sequence": "GGCAGTAC", "PBM E-score": 0.0214}
{"sequence": "ACCCCGGT", "PBM E-score": 0.356}
{"sequence": "GAAAACCC", "PBM E-score": 0.278}
{"sequence": "CACCGCAC", "PBM E-score": 0.357}
{"sequence": "CGCGGACA", "PBM E-score": 0.315}
{"sequence": "CCCCGGTA", "PBM E-score": 0.298}
{"sequence": "ATCCCCGA", "PBM E-score": 0.374}
{"sequence": "CGCGGTGC", "PBM E-score": 0.378}
{"sequence": "GGGAGGCA", "PBM E-score": 0.111}
{"sequence": "ATGCGGGC", "PBM E-score": 0.087}
{"sequence": "AGCTGTTC", "PBM E-score": -0.207}
{"sequence": "ACTTGCAA", "PBM E-score": -0.00221}
{"sequence": "ATAAATCA", "PBM E-score": -0.129}
{"sequence": "CCCCCAGG", "PBM E-score": -0.281}
{"sequence": "GGCCGCTA", "PBM E-score": 0.299}
{"sequence": "CCGCTCCG", "PBM E-score": 0.361}
{"sequence": "AAATAGAT", "PBM E-score": 0.104}
{"sequence": "CTCATGCC", "PBM E-score": -0.103}
{"sequence": "GCCGGAAA", "PBM E-score": 0.187}
{"sequence": "CCTATCAG", "PBM E-score": -0.131}
{"sequence": "AACAGTTG", "PBM E-score": -0.0985}
{"sequence": "ACCGCGGG", "PBM E-score": 0.317}
{"sequence": "AAAGGCCG", "PBM E-score": 0.446}
{"sequence": "CAGGCGAA", "PBM E-score": -0.257}
{"sequence": "AGACTTAC", "PBM E-score": -0.161}
{"sequence": "AACGGAGC", "PBM E-score": 0.242}
{"sequence": "CGACGGTA", "PBM E-score": 0.352}
{"sequence": "GGGCGCCC", "PBM E-score": 0.147}
{"sequence": "ATGCCGAC", "PBM E-score": 0.386}
{"sequence": "ATTAGCTG", "PBM E-score": -0.119}
{"sequence": "CTTTTATC", "PBM E-score": 0.161}
{"sequence": "CAATGCCG", "PBM E-score": 0.334}
{"sequence": "AGACCGAC", "PBM E-score": 0.385}
{"sequence": "CCCGACGA", "PBM E-score": 0.31}
{"sequence": "CGGTCCTA", "PBM E-score": 0.448}
{"sequence": "GCACCGGC", "PBM E-score": 0.353}
{"sequence": "ACCCGCTC", "PBM E-score": 0.246}
{"sequence": "AACGGTGG", "PBM E-score": 0.245}
{"sequence": "ACACGGCC", "PBM E-score": 0.116}
{"sequence": "ATCACCGG", "PBM E-score": 0.37}
{"sequence": "CGGAGACG", "PBM E-score": 0.166}
{"sequence": "CAAGCGGA", "PBM E-score": 0.223}
{"sequence": "AGTCCCGA", "PBM E-score": 0.342}
{"sequence": "CCCCGCTC", "PBM E-score": 0.371}
{"sequence": "ACTCCCCA", "PBM E-score": -0.225}
{"sequence": "GAGCCTCC", "PBM E-score": -0.123}
{"sequence": "GTTTTCGA", "PBM E-score": -0.115}
{"sequence": "CGGCGGAA", "PBM E-score": 0.348}
{"sequence": "GGTCGGAA", "PBM E-score": 0.251}
{"sequence": "AGGGGATA", "PBM E-score": 0.0586}
{"sequence": "GGTTGTAA", "PBM E-score": 0.0915}
{"sequence": "GCGACAGC", "PBM E-score": 0.105}
{"sequence": "GGAGCCAA", "PBM E-score": 0.00764}
{"sequence": "GTTCGATA", "PBM E-score": -0.036}
{"sequence": "CGCGTCTC", "PBM E-score": 0.0131}
{"sequence": "ACCGCGGC", "PBM E-score": 0.412}
{"sequence": "GTTATCTA", "PBM E-score": -0.00767}
{"sequence": "ACGGCACT", "PBM E-score": 0.427}
{"sequence": "GGTTTGGA", "PBM E-score": 0.0254}
{"sequence": "CGCATAAA", "PBM E-score": -0.127}
{"sequence": "CCTCTATA", "PBM E-score": -0.232}
{"sequence": "ACCGGTAC", "PBM E-score": 0.397}
{"sequence": "GCGGTGAC", "PBM E-score": 0.358}
{"sequence": "ATAACCCG", "PBM E-score": 0.228}
{"sequence": "ATACCAAT", "PBM E-score": -0.00644}
{"sequence": "CTCCGTCA", "PBM E-score": 0.297}
{"sequence": "GACCCGAC", "PBM E-score": 0.295}
{"sequence": "AACGGCGC", "PBM E-score": 0.222}
{"sequence": "CCCCGATC", "PBM E-score": 0.374}
{"sequence": "CCGACGGA", "PBM E-score": 0.394}
{"sequence": "AGATAGAC", "PBM E-score": -0.0476}
{"sequence": "ATGAGGCA", "PBM E-score": -0.24}
{"sequence": "AGGAGTCA", "PBM E-score": -0.194}
{"sequence": "CCGCGTTC", "PBM E-score": 0.193}
{"sequence": "AATATGCT", "PBM E-score": 0.00961}
{"sequence": "TCGAAACA", "PBM E-score": -0.233}
{"sequence": "ACGGACAG", "PBM E-score": 0.00554}
{"sequence": "AAACTTGT", "PBM E-score": -0.145}
{"sequence": "CCGATGAC", "PBM E-score": 0.301}
{"sequence": "CTTTCACA", "PBM E-score": -0.0931}
{"sequence": "CTTGGGCA", "PBM E-score": -0.0874}
{"sequence": "ACCACCGG", "PBM E-score": 0.406}
{"sequence": "CAGTCCGC", "PBM E-score": 0.252}
{"sequence": "ATGTCCCC", "PBM E-score": 0.224}
